Among the targets are YARS; XKR5; XKRX; YAP1.
Test in all cases: pooled miR-30 sensor sort-seq; sequence = guide strand
Holding throughout (details): shRNA
Note: reference of the scale not given here.

As for TCGTAGGATCACAAACTCGGAC, in the assay with YARS, the sensor-assay potency score (higher = more potent) is -0.717. Turning to TTAGTTATTACAAGCACACAGG, in the assay with XKR5, the sensor-assay potency score (higher = more potent) was -0.438. Still for that read-out and setting: the figure for TATCTGTGAAGTCTGAGGCTAG is 0.0293. The sequence TAAATGGAAAAGTAAATCGGGG had a sensor-assay potency score (higher = more potent) with XKRX of -0.48. Turning to TGTTGAACAAACTAAATGCTGT, in the assay with YAP1, the sensor-assay potency score (higher = more potent) was found to be 0.164. The same measure, in the same setting: the figure for TGCTGTGACATGAAGCATCTGA is 0.636.

For the sequence TTTGGTTGATAGTATCACCTGT, the sensor-assay potency score (higher = more potent) with YAP1 amounted to 0.841. TACATTAACAGCAGCAATGGAC returned a sensor-assay potency score (higher = more potent) with YAP1 of -0.672. TAAACTCTGTCCATTGTCGAGG gave a sensor-assay potency score (higher = more potent) with XKRX of -0.536. Still for that read-out and setting: in the case of AATACCATTAGCACAACTCTAC it was -0.637; in that of TAACAGAGAGCTAATCTGCTTG, 0.29. In turn, TTCTCGAAGACTTTCTTCTTGG came in with a sensor-assay potency score (higher = more potent) with YARS of -0.635. ATCTTTTTCTGTATTAGCCTGA yielded a sensor-assay potency score (higher = more potent) in the assay with YAP1 of 0.428. Sequence TACACATCTAGTGTGTACTCTT showed a sensor-assay potency score (higher = more potent) with YARS of -0.195.

For the sequence TTAGCCTGAAAACTGCAACTGG, in the assay with YAP1, the sensor-assay potency score (higher = more potent) is -0.22.

On to TTCTCATAGTAACTGACTCGGA, for which the sensor-assay potency score (higher = more potent) in the assay with YARS was -0.794. For TTCTCTACCAACCTCACACTAT, the sensor-assay potency score (higher = more potent) with XKRX is -0.943.

In the case of TATAGAAGCACACAGAAGCATG, the sensor-assay potency score (higher = more potent) in the assay with YARS was -1.29.

TTCAGTAACACTTTCACTCCAA returned a sensor-assay potency score (higher = more potent) with XKRX of 0.565. As for TTAAGGAAAGGATCTGAGCTAT, in the assay with YAP1, the sensor-assay potency score (higher = more potent) was -0.559. Turning to TTGAATAGCCAAGTGCAGGGAG, in the assay with YARS, the sensor-assay potency score (higher = more potent) is 0.352. Turning to TGTTGTTGTCTGATCGATGTGA, in the assay with YAP1, the sensor-assay potency score (higher = more potent) was determined as 0.751.

TAAAGTATCTTGCTGGACGTTT registered a sensor-assay potency score (higher = more potent) with YAP1 of -0.0595. In the assay with XKRX, TAGTCTACTACATTATGGGTGA had a sensor-assay potency score (higher = more potent) of -0.472. Sequence TCTAGTGTGTACTCTTTGCTGA returned a sensor-assay potency score (higher = more potent) with YARS of 0.0358. Take TAAGTTTCACTATTCTTTCGAT: in the assay with XKRX, the sensor-assay potency score (higher = more potent) was 0.293. On to TGATCTTAGACACATTTCCTGT, for which the sensor-assay potency score (higher = more potent) in the assay with XKR5 is -0.718.

TTGATCTTAGACACATTTCCTG: in the assay with XKR5, the sensor-assay potency score (higher = more potent) stood at 0.217.

With TAGCAGACAATTTTGACTGGAA, the sensor-assay potency score (higher = more potent) in the assay with XKR5 is 0.477. On the same count and under the same terms, in the case of TTGTAGAACAGAACCAGACTCA it was 0.203.

The record behind these values is the OligoGym collection.
